Reference: ChEMBL document CHEMBL1961873, “Compounds: GSK PKIS; Assays: Nanosyn kinase panel” (2012)

Columns and labels:
[1] = biological target: RAC-alpha serine/threonine-protein kinase (Homo sapiens) (UniProt P31749); conditions: at 0.1 µM
[2] = biological target: RAC-alpha serine/threonine-protein kinase (Homo sapiens) (UniProt P31749); conditions: at 1 µM
[3] = biological target: RAC-beta serine/threonine-protein kinase (Homo sapiens) (UniProt P31751); conditions: at 0.1 µM
[4] = biological target: RAC-beta serine/threonine-protein kinase (Homo sapiens) (UniProt P31751); conditions: at 1 µM
[5] = biological target: RAC-gamma serine/threonine-protein kinase (Homo sapiens) (UniProt Q9Y243); conditions: at 0.1 µM
Chain of RAC-gamma serine/threonine-protein kinase (Homo sapiens) (Q9Y243 whole entry): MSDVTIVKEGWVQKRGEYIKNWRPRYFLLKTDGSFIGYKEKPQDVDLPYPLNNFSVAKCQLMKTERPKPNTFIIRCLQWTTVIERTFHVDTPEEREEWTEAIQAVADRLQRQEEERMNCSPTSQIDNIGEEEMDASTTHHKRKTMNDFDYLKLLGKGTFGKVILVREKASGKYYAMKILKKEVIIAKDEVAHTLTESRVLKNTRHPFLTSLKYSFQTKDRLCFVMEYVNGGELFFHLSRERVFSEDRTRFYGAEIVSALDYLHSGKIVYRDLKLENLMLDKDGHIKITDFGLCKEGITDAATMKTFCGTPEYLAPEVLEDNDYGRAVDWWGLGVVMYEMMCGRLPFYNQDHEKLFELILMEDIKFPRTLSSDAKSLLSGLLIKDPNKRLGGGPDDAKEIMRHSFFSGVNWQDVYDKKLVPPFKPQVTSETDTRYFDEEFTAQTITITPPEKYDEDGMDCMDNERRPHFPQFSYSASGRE

[6] = biological target: RAC-gamma serine/threonine-protein kinase (Homo sapiens) (UniProt Q9Y243); conditions: at 1 µM
[7] = biological target: G protein-coupled receptor kinase 6 (Homo sapiens) (UniProt P43250); conditions: at 0.1 µM
Chain of G protein-coupled receptor kinase 6 (Homo sapiens) (P43250 whole entry, looked up): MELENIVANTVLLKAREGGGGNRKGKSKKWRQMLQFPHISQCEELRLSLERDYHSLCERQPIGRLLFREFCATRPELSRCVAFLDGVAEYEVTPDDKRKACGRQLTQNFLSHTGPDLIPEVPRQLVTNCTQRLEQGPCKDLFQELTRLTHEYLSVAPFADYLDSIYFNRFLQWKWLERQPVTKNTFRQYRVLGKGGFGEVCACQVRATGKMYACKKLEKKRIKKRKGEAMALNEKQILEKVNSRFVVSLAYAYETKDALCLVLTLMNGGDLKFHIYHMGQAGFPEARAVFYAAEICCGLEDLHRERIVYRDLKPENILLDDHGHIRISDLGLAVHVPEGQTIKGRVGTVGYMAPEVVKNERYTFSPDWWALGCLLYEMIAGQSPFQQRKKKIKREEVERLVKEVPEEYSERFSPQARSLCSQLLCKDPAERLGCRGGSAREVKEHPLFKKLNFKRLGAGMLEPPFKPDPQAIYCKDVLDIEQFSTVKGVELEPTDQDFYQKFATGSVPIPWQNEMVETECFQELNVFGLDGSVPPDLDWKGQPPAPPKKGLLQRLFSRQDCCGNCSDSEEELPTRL

[8] = biological target: G protein-coupled receptor kinase 6 (Homo sapiens) (UniProt P43250); conditions: at 1 µM
[9] = biological target: T1, Rhodopsin kinase GRK7 (Homo sapiens) (UniProt Q8WTQ7); conditions: at 0.1 µM
T1 sequence (whole entry): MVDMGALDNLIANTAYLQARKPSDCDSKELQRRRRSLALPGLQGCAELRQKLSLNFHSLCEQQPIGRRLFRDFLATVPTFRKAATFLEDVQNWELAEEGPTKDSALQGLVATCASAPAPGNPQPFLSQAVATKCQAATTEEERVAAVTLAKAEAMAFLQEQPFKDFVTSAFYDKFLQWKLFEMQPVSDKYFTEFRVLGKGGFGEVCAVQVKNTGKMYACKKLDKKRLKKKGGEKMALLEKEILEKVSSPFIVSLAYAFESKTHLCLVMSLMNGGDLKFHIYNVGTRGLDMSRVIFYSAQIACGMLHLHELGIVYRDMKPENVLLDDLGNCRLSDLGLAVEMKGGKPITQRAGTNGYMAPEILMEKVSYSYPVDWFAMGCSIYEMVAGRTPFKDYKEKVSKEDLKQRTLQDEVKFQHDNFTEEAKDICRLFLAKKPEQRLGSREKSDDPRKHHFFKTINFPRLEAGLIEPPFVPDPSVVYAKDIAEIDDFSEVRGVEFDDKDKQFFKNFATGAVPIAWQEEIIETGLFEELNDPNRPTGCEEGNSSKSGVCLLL

[10] = biological target: T1, Rhodopsin kinase GRK7 (Homo sapiens); conditions: at 1 µM
[11] = biological target: Serine/threonine-protein kinase MRCK alpha (Homo sapiens) (UniProt Q5VT25); conditions: at 0.1 µM
[12] = biological target: Serine/threonine-protein kinase MRCK alpha (Homo sapiens) (UniProt Q5VT25); conditions: at 1 µM
[13] = biological target: Serine/threonine-protein kinase MRCK beta (Homo sapiens) (UniProt Q9Y5S2); conditions: at 0.1 µM
Chain of Serine/threonine-protein kinase MRCK beta (Homo sapiens) (Q9Y5S2 whole entry): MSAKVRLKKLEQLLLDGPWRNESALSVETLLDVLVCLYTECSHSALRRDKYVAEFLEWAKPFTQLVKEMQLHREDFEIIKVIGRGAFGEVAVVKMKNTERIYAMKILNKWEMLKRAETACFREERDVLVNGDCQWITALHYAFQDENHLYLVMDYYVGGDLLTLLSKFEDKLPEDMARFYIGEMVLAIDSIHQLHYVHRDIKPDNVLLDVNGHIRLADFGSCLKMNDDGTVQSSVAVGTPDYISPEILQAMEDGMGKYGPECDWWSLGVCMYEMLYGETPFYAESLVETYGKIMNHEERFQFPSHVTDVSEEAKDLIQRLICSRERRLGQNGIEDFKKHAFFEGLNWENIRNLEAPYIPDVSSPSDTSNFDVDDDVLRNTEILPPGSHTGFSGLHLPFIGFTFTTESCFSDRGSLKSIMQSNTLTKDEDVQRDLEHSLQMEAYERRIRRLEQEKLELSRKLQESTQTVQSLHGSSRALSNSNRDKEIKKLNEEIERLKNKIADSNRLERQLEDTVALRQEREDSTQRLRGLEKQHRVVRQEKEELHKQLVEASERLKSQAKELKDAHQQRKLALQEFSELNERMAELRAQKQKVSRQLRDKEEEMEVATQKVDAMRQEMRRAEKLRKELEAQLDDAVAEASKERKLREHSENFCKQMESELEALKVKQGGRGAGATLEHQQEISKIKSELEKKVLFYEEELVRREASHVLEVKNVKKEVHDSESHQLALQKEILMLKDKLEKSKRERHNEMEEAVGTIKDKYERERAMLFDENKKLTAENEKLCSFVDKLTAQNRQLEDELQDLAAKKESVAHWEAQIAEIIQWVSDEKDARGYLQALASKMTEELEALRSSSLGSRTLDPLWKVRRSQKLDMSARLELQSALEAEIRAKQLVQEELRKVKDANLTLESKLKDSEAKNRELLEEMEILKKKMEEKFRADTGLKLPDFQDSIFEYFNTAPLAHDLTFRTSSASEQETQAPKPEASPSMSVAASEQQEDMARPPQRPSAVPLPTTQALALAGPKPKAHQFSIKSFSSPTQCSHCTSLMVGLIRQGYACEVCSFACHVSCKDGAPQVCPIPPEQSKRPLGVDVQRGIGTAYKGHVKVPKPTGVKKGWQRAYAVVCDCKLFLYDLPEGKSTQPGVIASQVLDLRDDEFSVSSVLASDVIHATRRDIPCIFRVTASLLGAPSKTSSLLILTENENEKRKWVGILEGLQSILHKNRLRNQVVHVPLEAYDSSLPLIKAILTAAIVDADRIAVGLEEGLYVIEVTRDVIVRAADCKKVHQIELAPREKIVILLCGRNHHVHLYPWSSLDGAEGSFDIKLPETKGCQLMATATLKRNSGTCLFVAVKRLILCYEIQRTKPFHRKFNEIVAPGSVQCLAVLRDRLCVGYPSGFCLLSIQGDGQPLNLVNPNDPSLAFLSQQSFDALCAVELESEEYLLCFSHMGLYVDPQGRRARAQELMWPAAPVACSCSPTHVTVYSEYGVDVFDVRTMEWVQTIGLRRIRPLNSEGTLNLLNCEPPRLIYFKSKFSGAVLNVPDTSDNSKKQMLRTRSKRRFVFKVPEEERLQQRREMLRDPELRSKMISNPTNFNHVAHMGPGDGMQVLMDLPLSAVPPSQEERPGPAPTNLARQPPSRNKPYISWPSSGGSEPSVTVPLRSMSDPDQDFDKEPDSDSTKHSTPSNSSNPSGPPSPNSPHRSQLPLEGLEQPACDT

[14] = biological target: Serine/threonine-protein kinase MRCK beta (Homo sapiens) (UniProt Q9Y5S2); conditions: at 1 µM
[15] = biological target: Ribosomal protein S6 kinase alpha-5 (Homo sapiens) (UniProt O75582); conditions: at 0.1 µM
Chain of Ribosomal protein S6 kinase alpha-5 (Homo sapiens) (O75582 whole entry, looked up): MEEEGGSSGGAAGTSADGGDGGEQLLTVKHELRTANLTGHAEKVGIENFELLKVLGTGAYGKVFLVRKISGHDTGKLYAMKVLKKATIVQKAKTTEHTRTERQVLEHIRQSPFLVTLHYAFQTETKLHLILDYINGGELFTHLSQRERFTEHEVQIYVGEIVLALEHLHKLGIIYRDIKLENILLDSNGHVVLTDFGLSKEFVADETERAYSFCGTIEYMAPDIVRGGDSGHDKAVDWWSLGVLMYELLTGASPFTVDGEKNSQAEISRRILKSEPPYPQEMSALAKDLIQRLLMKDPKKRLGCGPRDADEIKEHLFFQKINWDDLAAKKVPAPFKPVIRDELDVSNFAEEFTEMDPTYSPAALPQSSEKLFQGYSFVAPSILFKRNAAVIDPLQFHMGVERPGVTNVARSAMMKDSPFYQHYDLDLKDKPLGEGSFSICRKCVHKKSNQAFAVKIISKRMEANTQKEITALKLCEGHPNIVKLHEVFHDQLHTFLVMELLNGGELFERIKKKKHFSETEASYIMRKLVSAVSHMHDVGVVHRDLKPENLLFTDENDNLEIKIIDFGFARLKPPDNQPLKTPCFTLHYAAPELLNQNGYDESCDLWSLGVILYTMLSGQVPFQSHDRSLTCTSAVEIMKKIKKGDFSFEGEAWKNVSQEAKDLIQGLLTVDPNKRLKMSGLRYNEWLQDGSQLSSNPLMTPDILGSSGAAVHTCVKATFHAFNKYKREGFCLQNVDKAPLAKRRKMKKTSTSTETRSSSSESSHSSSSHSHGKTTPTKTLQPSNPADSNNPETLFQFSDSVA

[16] = biological target: Ribosomal protein S6 kinase alpha-5 (Homo sapiens) (UniProt O75582); conditions: at 1 µM
[17] = biological target: Ribosomal protein S6 kinase alpha-4 (Homo sapiens) (UniProt O75676); conditions: at 0.1 µM
[18] = biological target: Ribosomal protein S6 kinase alpha-4 (Homo sapiens) (UniProt O75676); conditions: at 1 µM
[19] = biological target: Ribosomal protein S6 kinase beta-1 (Homo sapiens) (UniProt P23443); conditions: at 0.1 µM
Chain of Ribosomal protein S6 kinase beta-1 (Homo sapiens) (P23443 whole entry, looked up): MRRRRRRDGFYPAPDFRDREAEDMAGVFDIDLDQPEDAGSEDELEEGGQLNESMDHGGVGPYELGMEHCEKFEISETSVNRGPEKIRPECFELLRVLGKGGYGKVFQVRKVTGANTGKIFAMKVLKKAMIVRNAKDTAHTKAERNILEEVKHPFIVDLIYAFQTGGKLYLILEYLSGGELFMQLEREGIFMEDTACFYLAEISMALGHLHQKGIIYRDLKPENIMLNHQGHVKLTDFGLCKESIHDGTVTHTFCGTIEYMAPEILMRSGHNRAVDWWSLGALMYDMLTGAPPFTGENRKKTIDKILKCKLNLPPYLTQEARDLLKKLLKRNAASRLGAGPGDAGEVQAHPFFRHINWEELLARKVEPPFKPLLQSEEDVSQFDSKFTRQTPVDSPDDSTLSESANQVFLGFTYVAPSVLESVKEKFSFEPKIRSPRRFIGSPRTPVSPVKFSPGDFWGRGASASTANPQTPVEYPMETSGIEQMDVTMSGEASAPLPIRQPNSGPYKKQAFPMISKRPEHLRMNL

[20] = biological target: Ribosomal protein S6 kinase beta-1 (Homo sapiens) (UniProt P23443); conditions: at 1 µM

Chain of RAC-alpha serine/threonine-protein kinase (Homo sapiens) (P31749 whole entry): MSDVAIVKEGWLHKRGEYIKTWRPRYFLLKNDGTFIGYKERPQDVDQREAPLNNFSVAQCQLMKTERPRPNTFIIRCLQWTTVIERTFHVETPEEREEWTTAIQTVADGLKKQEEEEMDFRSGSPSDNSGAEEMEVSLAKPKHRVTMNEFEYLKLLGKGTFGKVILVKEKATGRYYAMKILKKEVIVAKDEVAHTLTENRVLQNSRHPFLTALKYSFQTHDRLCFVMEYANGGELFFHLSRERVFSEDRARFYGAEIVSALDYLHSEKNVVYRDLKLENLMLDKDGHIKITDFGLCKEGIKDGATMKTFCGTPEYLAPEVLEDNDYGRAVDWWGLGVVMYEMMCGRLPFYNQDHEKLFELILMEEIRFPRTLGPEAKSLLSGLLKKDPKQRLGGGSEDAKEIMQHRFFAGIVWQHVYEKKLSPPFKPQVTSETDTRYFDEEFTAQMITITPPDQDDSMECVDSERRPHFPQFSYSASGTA
Chain of RAC-beta serine/threonine-protein kinase (Homo sapiens) (P31751 whole entry): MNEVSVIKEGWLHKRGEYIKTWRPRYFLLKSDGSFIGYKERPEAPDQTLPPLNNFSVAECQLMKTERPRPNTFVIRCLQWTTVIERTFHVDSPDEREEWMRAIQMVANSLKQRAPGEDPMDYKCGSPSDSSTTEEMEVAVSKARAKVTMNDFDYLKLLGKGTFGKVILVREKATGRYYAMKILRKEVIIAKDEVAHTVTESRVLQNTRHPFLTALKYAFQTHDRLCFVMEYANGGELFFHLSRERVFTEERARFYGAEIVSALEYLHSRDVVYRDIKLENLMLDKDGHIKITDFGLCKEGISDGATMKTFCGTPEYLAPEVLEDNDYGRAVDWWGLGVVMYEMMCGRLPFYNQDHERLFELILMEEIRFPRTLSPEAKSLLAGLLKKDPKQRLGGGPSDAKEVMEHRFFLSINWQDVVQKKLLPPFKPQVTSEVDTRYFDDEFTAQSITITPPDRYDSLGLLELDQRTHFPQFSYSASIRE

| SMILES | inhibition [1] [%] | inhibition [2] [%] | inhibition [3] [%] | inhibition [4] [%] | inhibition [5] [%] | inhibition [6] [%] | inhibition [7] [%] | inhibition [8] [%] | inhibition [9] [%] | inhibition [10] [%] | inhibition [11] [%] | inhibition [12] [%] | inhibition [13] [%] | inhibition [14] [%] | inhibition [15] [%] | inhibition [16] [%] | inhibition [17] [%] | inhibition [18] [%] | inhibition [19] [%] | inhibition [20] [%] |
| --- | --- | --- | --- | --- | --- | --- | --- | --- | --- | --- | --- | --- | --- | --- | --- | --- | --- | --- | --- | --- |
| CN(C)CCOc1ccc(-c2nc(-c3ccncc3)c(-c3ccc4c(c3)CC/C4=N\O)[nH]2)cc1 | 0.74 | 0.83 | 1.02 | 0.67 | 1.29 | 0.51 | 3.13 | 2.76 | 1.71 | 0.18 | -0.58 | 0.77 | 0.46 | 0.41 | 3.39 | 7.59 | 2.36 | 4.48 | 1.37 | 1.71 |
| CC(=O)NCc1cccc(C#Cc2cncnc2Nc2ccc(OCc3cccc(F)c3)c(Cl)c2)c1 | -0.84 | -1.16 | -0.39 | 0.71 | 0.73 | 0.47 | 1.84 | 3.06 | -1.42 | 7.96 | 0.23 | -0.33 | 0.09 | 1.09 | -4.98 | -3.7 | 0.45 | 4 | 0.26 | 0.74 |
| Cc1ccc(O)cc1Nc1ccnc2cc(-c3ccccn3)ccc12 | 1.31 | 1.02 | 2.69 | 2.45 | 1.16 | 2.32 | 1.43 | -3.7 | 4 | -2.85 | 0.02 | -2.04 | 1.37 | 0.2 | 4.25 | 3.29 | 0.94 | 2.96 | 1.62 | 1.87 |
| CCCN1CCC(c2ccc(Nc3nc(Nc4cc(F)ccc4C(N)=O)c4cc[nH]c4n3)c(OC)c2)CC1 | -0.31 | 0.33 | 2.13 | 1.62 | 1.85 | 2.68 | 16.3 | 58.8 | 11.6 | 45 | 2.45 | 30.4 | 1.71 | 23.3 | 2.89 | 8.65 | 2.82 | 12 | 2.27 | 7.03 |
| COc1cc2c(cc1Nc1nc(Nc3ccsc3C(N)=O)c3cc[nH]c3n1)N(C(=O)CN(C)C)CCC2(C)C | 1.26 | 0.48 | 2.13 | 2.14 | 0.83 | 2.54 | 49.5 | 87.2 | 34.2 | 63.2 | 2.48 | 6.74 | 4.54 | 14.9 | 4.6 | 8.3 | 5.18 | 13.8 | 2.7 | 4.93 |
| COc1cc(/C=N/Nc2ncnc3[nH]ncc23)ccc1O | 0.87 | 0.81 | 1.01 | 0.76 | 1.65 | 0.92 | 4.89 | 5.42 | 2.24 | 5.07 | 0.11 | 2.49 | 0.6 | 1.83 | 4.13 | 13.9 | 2.93 | 8.42 | 3.45 | 21.4 |
| c1cc(-c2cnn3nc(N4CCOCC4)ccc23)nc(NC2CC2)n1 | 0.69 | 1.04 | 3.2 | 2.75 | 1.36 | 1.78 | 0.85 | 1.72 | 3.91 | 6.6 | 0.21 | -0.69 | 0.92 | 0.61 | 3.83 | 3.75 | 0.89 | 6.24 | 1.29 | 3.7 |
